Consider 13 compounds from PubChem BioAssay.

Molecules are shown by their SMILES. Calls of active or inactive are those of the source. Unless noted, the rule behind the calls is not given here.

Assay [1] is described as follows: resazurin metabolic signal in HepG2 cells – cell-based, resazurin fluorescence, 24 h, PK04 Diversity Set, profiling panel (AID 1172). Note: test concentration not given here. Particulars: HepG2 viability, higher = more signal. For orientation: The colour change of resazurin is a common sign of viable cells or microbes.
Assay [2] can be described thus: budding yeast growth changes without added modifier – OD600, strain BY4716, 24 h, basal condition, primary screen (AID 1173). Particulars: S. cerevisiae BY4716 growth, OD600, 24 h; higher = more signal, called active from +8 up or from −8 down.
The nature of assay [3]: viability profiling in MM1S myeloma cells – cell-based, resazurin fluorescence, basal, 24 h, PK04 Diversity Set, profiling panel (AID 1174).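 Note: MM1S multiple myeloma cell line; test concentration not given here.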 Particulars: higher = more signal, called active from +8 up or from −8 down.
Assay [4] deals with Dihydroorotate dehydrogenase (quinone), mitochondrial (Plasmodium falciparum (isolate 3D7)) (UniProt Q08210). Kind of assay: inhibition of P. falciparum DHODH – biochemical, C-terminal His tag, absorbance 600 nm, primary screen (AID 1175).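 Note: recombinant parasite enzyme with a five histidine tag at its C terminus; test concentration not given here.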 Particulars: PfDHODH enzyme, DCIP absorbance 600 nm; higher = more signal, called active from +8 up or from −8 down.
Dihydroorotate dehydrogenase (quinone), mitochondrial (Plasmodium falciparum (isolate 3D7)), sequence (Q08210 whole entry, looked up): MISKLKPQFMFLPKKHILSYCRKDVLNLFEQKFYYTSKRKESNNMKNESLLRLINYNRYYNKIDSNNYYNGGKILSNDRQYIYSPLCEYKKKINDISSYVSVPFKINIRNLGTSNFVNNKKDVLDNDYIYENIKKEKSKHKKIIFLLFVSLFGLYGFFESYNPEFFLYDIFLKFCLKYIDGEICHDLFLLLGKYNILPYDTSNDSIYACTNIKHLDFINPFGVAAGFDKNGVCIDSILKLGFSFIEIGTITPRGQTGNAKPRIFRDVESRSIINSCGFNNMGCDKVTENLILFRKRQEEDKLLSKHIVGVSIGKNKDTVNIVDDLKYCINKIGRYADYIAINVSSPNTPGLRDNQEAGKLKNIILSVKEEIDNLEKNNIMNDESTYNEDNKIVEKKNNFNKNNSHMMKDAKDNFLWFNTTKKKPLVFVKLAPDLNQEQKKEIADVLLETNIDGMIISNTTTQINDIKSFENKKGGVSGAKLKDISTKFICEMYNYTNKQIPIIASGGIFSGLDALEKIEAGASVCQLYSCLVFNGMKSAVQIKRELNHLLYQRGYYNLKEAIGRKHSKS
A short description of assay [5]: inhibition of PAO1 biofilm formation – strain PAO1, LB-PBS medium, absorbance 600 nm, primary screen (AID 1176). Note: test concentration not given here. Particulars: P. aeruginosa PAO1 growth/biofilm, A600, 12 h; higher = more signal.
A short description of assay [6]: growth modulation of vineyard yeast isolate – strain RM11-1a, OD600, basal, 24 h, primary screen (AID 1177).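 Note: cultures grown under basal conditions with no added stressor; test concentration not given here.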 Particulars: S. cerevisiae RM11-1a growth, OD600, 24 h; higher = more signal, called active from +8 up or from −8 down.
Assay [7] is described as follows: growth of efflux-deficient E. coli DRC39 – strain DRC39, OD650, 24 h, E. coli filamentation inducers, primary screen (AID 1178).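 Note: growth measured as culture turbidity by optical density at 650 nm; test concentration not given here.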 Particulars: E. coli DRC39 acrAB, higher = more signal, called active from +8 up or from −8 down.
Assay [8] is described as follows: growth of efflux-deficient E. coli DRC39 – strain DRC39, OD650, 48 h, E. coli filamentation inducers, primary screen (AID 1179).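 Note: screen aims at cell division blockers that make cells filament.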 Particulars: E. coli DRC39 delta-acrAB growth, higher = more signal, called active from +8 up or from −8 down.
Assay [9] can be described thus: viability profiling in RPMI8226 myeloma cells – cell-based, resazurin fluorescence, basal, 24 h, PK04 Diversity Set, profiling panel (AID 1180).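 Note: RPMI8826 multiple myeloma cell line at 5000 cells per well; test concentration not given here.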 Particulars: higher = more signal.
Assay [10] has as its target E3 ubiquitin-protein ligase XIAP (Homo sapiens) (UniProt P98170). Kind of assay: small molecules binding XIAP protein – biophysical, small-molecule microarray, fluorescence 635 nm, primary screen (AID 1181).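 Note: score merges 667 nm emission and signal to noise over triplicate slides.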 Particulars: higher = more signal.

E3 ubiquitin-protein ligase XIAP (Homo sapiens), sequence (P98170 whole entry, looked up): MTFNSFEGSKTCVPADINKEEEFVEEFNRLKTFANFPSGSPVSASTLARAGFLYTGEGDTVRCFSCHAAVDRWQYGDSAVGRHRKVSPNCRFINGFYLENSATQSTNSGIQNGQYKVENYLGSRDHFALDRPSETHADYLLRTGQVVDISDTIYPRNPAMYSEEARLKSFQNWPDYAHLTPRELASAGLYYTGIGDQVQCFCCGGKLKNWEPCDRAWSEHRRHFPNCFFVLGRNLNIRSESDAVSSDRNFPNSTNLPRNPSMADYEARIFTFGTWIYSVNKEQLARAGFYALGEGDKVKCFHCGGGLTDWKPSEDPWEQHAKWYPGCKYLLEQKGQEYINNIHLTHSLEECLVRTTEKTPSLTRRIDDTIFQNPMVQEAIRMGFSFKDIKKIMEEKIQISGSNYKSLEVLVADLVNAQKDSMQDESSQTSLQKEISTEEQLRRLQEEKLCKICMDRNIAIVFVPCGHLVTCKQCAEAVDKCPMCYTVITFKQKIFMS

In the case of `COC(=O)[C@@]1(Cc2ccc(F)cc2)[C@H]2c3cc(C(=O)N(C)C)n(Cc4ccc(OC)c(OC)c4)c3C[C@H]2CN1C(=O)c1ccccc1`, the z-score in assay [1] was -1.05; in assay [2] it was -0.0211 (inactive); in assay [3], -1.8 (inactive); in assay [5], 3.14 (inactive); in assay [6], 0.348 (inactive); in assay [7] it was -0.252 (inactive). Besides, the results for the z-score in assay [8] and in assay [9] were -1.45 (inactive) and -0.484, respectively. In addition, the composite z-score in [4] is -3.71 (inactive); in assay [10], 0.276.

As for `O=C(CS)NCCCCCNC(=O)[C@H]1C[C@H]2C(=O)N3CCC[C@H]3C(=O)N2[C@H]1c1cccc(OCCO)c1`, the z-score in [1] is 0.0716; in [2], -0.358 (inactive); in assay [3] it was 0.85 (inactive); in assay [5] it was -0.667 (inactive); in assay [6] it was 0.18 (inactive); in assay [7], -0.201 (inactive). Also, the results for the z-score in assay [8] and in assay [9] were 0.36 (inactive) and 0.472, respectively. The composite z-score in assay [4] is 0.274 (inactive); in [10] it was 0.0785.

For the compound `CC(C)(C)N1C(=O)[C@H]2[C@H]3[C@H](O)[C@H](O)CC(=NO[C@@H]4O[C@H](CO)[C@@H](O)[C@H](O)[C@H]4O)[C@@H]3CC[C@H]2C1=O`, the z-score in assay [1] was -0.332; in [2], -0.597 (inactive); in assay [3], -0.236 (inactive); in [5], 0.0821 (inactive); in assay [6], -0.471 (inactive); in [7], 0.398 (inactive). Further, the z-score is 0.441 (inactive) in [8] and -0.449 in assay [9]. Besides, the composite z-score is 0.0902 (inactive) in assay [4] and 0.144 in assay [10].

As to `O=C1[C@H]2[C@H]3[C@H](O)[C@H](O)CC(=NOCc4ccccc4)[C@@H]3CC[C@H]2C(=O)N1C1CCCCC1`, the z-score in [1] was -0.116; in assay [2], -3.16 (inactive); in assay [3], -0.321 (inactive); in assay [5] it was 1.29 (inactive); in assay [6], 0.594 (inactive); in assay [7], -0.315 (inactive). The values for the z-score in [8] and in assay [9] were -0.881 (inactive) and -0.456, respectively. Further, the values for the composite z-score in assay [4] and in [10] were 0.35 (inactive) and -0.144, respectively.

Consider `CC(CCN1CCc2nc(-c3ccccc3)c(-c3ccccc3)cc2C1)=NO[C@@H](C)c1cn([C@H](CO)Cc2ccccc2)nn1`, for which the z-score in assay [1] was -1.41; in assay [2] it was -3.25 (inactive); in assay [3], -0.996 (inactive); in assay [5] it was -0.23 (inactive); in assay [6] it was -2.23 (inactive); in assay [7] it was -0.249 (inactive). Moreover, the z-score in [8] was -0.147 (inactive); in assay [9], -0.914. For the same compound, the values for the composite z-score in assay [4] and in [10] were -1.81 (inactive) and -0.376, respectively.

Turning to `CC(C)CON=C1C[C@@H](O)[C@@H](O)[C@@H]2[C@@H]3C(=O)N(Cc4ccccc4)C(=O)[C@@H]3CC[C@@H]12`, the z-score is 0.854 in assay [1]; -0.608 (inactive) in assay [2]; 0.334 (inactive) in assay [3]; -0.495 (inactive) in assay [5]; 0.407 (inactive) in assay [6]; 0.426 (inactive) in [7]. For the same compound, the results for the z-score in assay [8] and in assay [9] were 0.918 (inactive) and 0.731, respectively. For the same compound, the composite z-score in assay [4] is -0.282 (inactive); in assay [10], -0.242.

Turning to `COc1ccc(COC(=O)NN=C2C[C@@H](O)[C@@H](O)[C@@H]3[C@@H]4C(=O)N(Cc5ccc6c(c5)OCO6)C(=O)[C@@H]4CC[C@@H]23)cc1`, the z-score in assay [1] is 0.466; in assay [2] it was -0.839 (inactive); in assay [3] it was 0.401 (inactive); in assay [5] it was 2.55 (inactive); in assay [6], -1.83 (inactive); in [7] it was -0.459 (inactive). Further, the z-score in assay [8] is -0.279 (inactive); in assay [9], 1.24. For the same compound, the composite z-score in assay [4] was -1.68 (inactive); in assay [10], -0.0792.

In the case of `C[C@H](c1ccccc1)N1C(=O)[C@H]2[C@H]3[C@H](O)[C@H](O)CC(=O)[C@@H]3CC[C@H]2C1=O`, the z-score in [1] is -0.353; in [2] it was 0.205 (inactive); in assay [3] it was -0.486 (inactive); in [5], 0.544 (inactive); in [6], -0.897 (inactive); in assay [7] it was -0.159 (inactive). Further, the z-score in assay [8] was -0.0569 (inactive); in assay [9], -0.523. For the same compound, the composite z-score in [4] was -0.303 (inactive); in [10], -0.0826.

For `COC(=O)[C@@]1(Cc2ccccc2)[C@H]2c3cc(C(=O)N4CCCC4)n(Cc4ccccn4)c3C[C@H]2CN1C(=O)c1ccccc1`, the z-score in assay [1] is -1.17; in [2] it was 1.32 (inactive); in [3] it was -1.45 (inactive); in assay [5], 1.79 (inactive); in [6] it was 0.957 (inactive); in [7] it was -0.452 (inactive). In addition, the z-score in assay [8] was -0.551 (inactive); in assay [9], -2.32. Moreover, the composite z-score in assay [4] was 0.553 (inactive); in assay [10] it was 0.0737.

In the case of `COc1cccc([C@H]2Oc3ccc(OC)cc3C(=NOC(C)CN3CCCc4nc(C)c(C)cc43)[C@@H]2O)c1` (stereo not given in full), the z-score in assay [1] was -0.948; in assay [2] it was -0.872 (inactive); in [3], -0.944 (inactive); in [5], -0.136 (inactive); in [6] it was -0.168 (inactive); in [7], -0.0128 (inactive). Besides, the z-score in [8] is -0.565 (inactive); in assay [9], -0.948. Besides, the values for the composite z-score in assay [4] and in [10] were 0.956 (inactive) and 0.271, respectively.

As for `CC(=O)OC[C@H]1O[C@H](CC=NOC[C@@H](C)[C@H](OCc2ccccc2)C(C)C)C=C[C@@H]1OC(C)=O`, the z-score in assay [1] was 0.643; in assay [2], 0.904 (inactive); in assay [3], -0.473 (inactive); in [5] it was 0.0738 (inactive); in assay [6], -0.0321 (inactive); in assay [7], 0.204 (inactive). In addition, the z-score is 0.193 (inactive) in assay [8] and 0.692 in assay [9]. The composite z-score in assay [4] is -0.298 (inactive); in assay [10] it was -0.0571.

Turning to `C[C@@H]1C=CCC(=O)OC[C@H](C)C(=O)OC[C@H]2O[C@H]1C=C[C@H]2O`, the z-score in assay [1] is 0.0061; in [2], -0.368 (inactive); in assay [3] it was 0.313 (inactive); in assay [5], -0.814 (inactive); in [6] it was 1.14 (inactive); in assay [7], 0.0992 (inactive). For the same compound, the z-score is -0.249 (inactive) in assay [8] and 0.52 in assay [9]. Besides, the composite z-score is 0.603 (inactive) in assay [4] and -0.379 in assay [10].

For the compound `COc1ccc([Si](C)(C)[C@@H]2[C@@H](CCO)O[C@]3(C(=O)N(Cc4ccc(NC(C)=O)cc4)c4ccccc43)[C@H]2C)cc1`, the z-score was -2.52 in assay [1]; 1.6 (inactive) in assay [2]; -5.15 (inactive) in assay [3]; -0.094 (inactive) in assay [5]; 3.91 (inactive) in assay [6]; -0.486 (inactive) in [7]. In addition, the figures for the z-score in [8] and in [9] were -0.937 (inactive) and -5.29, respectively. For the same compound, the figures for the composite z-score in assay [4] and in assay [10] were -1.34 (inactive) and 0.0291, respectively.
